The results in this text go back to PubChem BioAssay AID651903 (Broad Institute, 2012).

The whole screen tested about 22,000 compounds, of which about 1,100 (5%) were called active. Many of the other results were omitted from the sample, so actives are more common in it than they were. A number with no mark means an inactive call. Rule as the data show it: active = activity score above about 55%; inconclusive = no clear call, values can overlap the other calls; inactive = below that.

This test in a line: T. cruzi growth inside host cells – cell-based, plate reader, single point, set 2, primary screen (AID 651903).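 Also: parasites and compound incubated about four days before reading; 0% = median of neutral control wells.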 To be noted: intracellular Trypanosoma cruzi in host cells, at 5.01 µM, stronger effect = higher value.
With `C[C@@H]1CN([C@H](C)CO)C(=O)c2cccc(NC(=O)Nc3ccc(F)cc3)c2O[C@@H]1CN(C)Cc1ccc(C(F)(F)F)cc1`, the activity score (inhibition) was -18.6%. In the case of `C[C@@H]1CN([C@@H](C)CO)C(=O)c2cccc(N(C)C)c2O[C@@H]1CN(C)S(C)(=O)=O`, the activity score (inhibition) is -23.1%. For the compound `COc1ccc(S(=O)(=O)N(C)C[C@H]2OCCCC[C@@H](C)Oc3ccc(NC(=O)c4ccncc4)cc3C(=O)N([C@H](C)CO)C[C@@H]2C)cc1`, the activity score (inhibition) was -7.48%.

As to `CNC[C@H]1Oc2c(NC(=O)C3CC3)cccc2C(=O)N([C@@H](C)CO)C[C@@H]1C`, the activity score (inhibition) was -26.9%. As to `CC(C)NC(=O)Nc1cccc2c1O[C@H](CN(C)Cc1ccc3c(c1)OCO3)[C@H](C)CN([C@H](C)CO)C2=O`, the activity score (inhibition) was -10.8%. As to `C[C@@H]1CN([C@@H](C)CO)C(=O)c2cccc(NC(=O)c3ccc(-c4nccs4)cc3)c2O[C@@H]1CN(C)Cc1ccncc1`, the activity score (inhibition) was 20.7%. The figure for `C[C@H](CO)N1C[C@H](C)[C@H](CN(C)Cc2ccc(C(F)(F)F)cc2)Oc2ccc(NS(=O)(=O)c3ccc(Cl)cc3)cc2C1=O` is 60.9% (active); for `C[C@H](CO)N1C[C@H](C)[C@H](CN(C)Cc2ccc(Oc3ccccc3)cc2)Oc2c(NC(=O)CCCCCC(=O)Nc3ccccc3N)cccc2C1=O` it is 65.5% (active).

`Cc1ccc(S(=O)(=O)N(C)C[C@H]2Oc3c(NC(=O)C4CC4)cccc3C(=O)N([C@@H](C)CO)C[C@@H]2C)cc1`: the activity score (inhibition) was 0.737%. Take `COc1ccc(CN(C)C[C@@H]2Oc3ccc(NC(=O)Nc4ccc5c(c4)OCO5)cc3CC(=O)N([C@H](C)CO)C[C@H]2C)cc1`: the activity score (inhibition) is 26.4%.

For the compound `C[C@H](CO)N1C[C@H](C)[C@@H](CN(C)Cc2ccccc2)Oc2c(NC(=O)CCCCCC(=O)Nc3ccccc3N)cccc2C1=O`, the activity score (inhibition) is 75.8% (active). Regarding `CC(C)NC(=O)Nc1cccc2c1O[C@@H](CN(C)S(=O)(=O)c1ccc(F)cc1)[C@@H](C)CN([C@H](C)CO)C2=O`, the activity score (inhibition) was -25.4%. Take `C[C@@H]1CN([C@@H](C)CO)C(=O)c2cc(NC(=O)Nc3ccc4c(c3)OCO4)ccc2O[C@@H]1CN(C)Cc1ccc(Oc2ccccc2)cc1`: the activity score (inhibition) was 17.5%.

Consider `C[C@@H]1CN([C@@H](C)CO)C(=O)Cc2cc(NC(=O)Cc3ccccc3)ccc2O[C@@H]1CN(C)Cc1ccc2c(c1)OCO2`, for which the activity score (inhibition) is 32.2%. In the case of `C[C@@H]1CN([C@@H](C)CO)C(=O)c2cccc(N(C)C)c2O[C@H]1CN(C)S(=O)(=O)c1cccs1`, the activity score (inhibition) is -13.3%. `C[C@H]1CN([C@@H](C)CO)C(=O)Cc2cc(NS(=O)(=O)c3ccccc3)ccc2O[C@H]1CN(C)Cc1ccc(C(=O)Nc2ccccc2N)cc1`: the activity score (inhibition) was 69.5% (active). As to `Cc1ccc(S(=O)(=O)N(C)C[C@H]2Oc3c(NS(=O)(=O)c4cn(C)cn4)cccc3C(=O)N([C@@H](C)CO)C[C@H]2C)cc1`, the activity score (inhibition) is -10.8%.

With `C[C@@H]1CN([C@@H](C)CO)C(=O)Cc2cc(NC(=O)Nc3cccc4ccccc34)ccc2O[C@@H]1CN(C)CC1CCCCC1`, the activity score (inhibition) is 59.9% (active). With `C[C@H](CO)N1C[C@H](C)[C@H](CN(C)C(=O)NC2CCCC2)Oc2ncc(-c3ccc(F)cc3)cc2C1=O`, the activity score (inhibition) was 6.58%. As to `C[C@H](CO)N1C[C@H](C)[C@@H](CN(C)Cc2ccc(C(F)(F)F)cc2)Oc2ccc(NC(=O)CCC(F)(F)F)cc2C1=O`, the activity score (inhibition) was 7.64%. Consider `C[C@H](CO)N1C[C@H](C)[C@@H](CN(C)Cc2ccccc2C(F)(F)F)OCc2cn(nn2)CCCC1=O`, for which the activity score (inhibition) is -23.6%. The figure for `C[C@H]1CN([C@@H](C)CO)C(=O)c2cccc(NS(C)(=O)=O)c2O[C@@H]1CN(C)C(=O)Nc1ccc(F)cc1` is -4.72%; for `C[C@@H]1CN([C@H](C)CO)C(=O)c2cccc(NC(=O)c3cnccn3)c2O[C@@H]1CN(C)Cc1ccncc1` it is -11.1%; for `C[C@H](CO)N1C[C@H](C)[C@H](CN(C)Cc2ccncc2)Oc2ccc(NC(=O)Cc3cn(C)c4ccccc34)cc2CC1=O` it is 4.58%. In the case of `C[C@H]1CN([C@@H](C)CO)C(=O)Cc2cc(NC(=O)CCCN(C)C)ccc2O[C@@H]1CN(C)Cc1ccc(-c2ccccc2)cc1` it was -19.2%; in that of `COc1ccc(S(=O)(=O)Nc2ccc3c(c2)C(=O)N([C@H](C)CO)C[C@H](C)[C@H](CN(C)Cc2ccc(C(F)(F)F)cc2)O3)cc1`, 24.5%; in that of `C[C@@H]1CN([C@@H](C)CO)C(=O)c2cccc(NC(=O)Nc3ccc4c(c3)OCO4)c2O[C@H]1CN(C)C(=O)Nc1cccc2ccccc12`, -8.82%. In the case of `COc1ccc(CN(C)C[C@@H]2Oc3ccc(NS(=O)(=O)c4cn(C)cn4)cc3C(=O)N([C@@H](C)CO)C[C@H]2C)cc1`, the activity score (inhibition) is -24.5%.

For the compound `COc1ccc(NC(=O)Nc2ccc3c(c2)CC(=O)N([C@@H](C)CO)C[C@H](C)[C@H](CN(C)C(=O)Nc2ccc4c(c2)OCO4)O3)cc1`, the activity score (inhibition) was -16.4%. Take `C[C@@H]1CN([C@H](C)CO)C(=O)c2cc(NC(=O)Nc3ccccc3)ccc2O[C@H]1CN(C)Cc1ccc(Cl)c(Cl)c1`: the activity score (inhibition) is -34%. The figure for `C[C@H](CO)N1C[C@H](C)[C@H](CN(C)C(=O)Nc2ccc(C(F)(F)F)cc2)Oc2c(NC(=O)c3ccncc3)cccc2C1=O` is 72.4% (active); for `C[C@H]1CN([C@@H](C)CO)C(=O)Cc2cc(NC(=O)Nc3cccc4ccccc34)ccc2O[C@@H]1CN(C)S(C)(=O)=O` it is -12.5%; for `C[C@H]1CN([C@@H](C)CO)C(=O)c2cccc(NS(=O)(=O)c3ccccc3)c2O[C@@H]1CN(C)C(=O)Nc1ccc(C(F)(F)F)cc1` it is 34.3%. Take `C[C@H]1CN([C@@H](C)CO)C(=O)c2cc(NC(=O)c3ccncc3)ccc2O[C@H]1CN(C)Cc1ccc(C(=O)Nc2ccccc2N)cc1`: the activity score (inhibition) was 37.7%.

As to `Cc1ccc(S(=O)(=O)N(C)C[C@@H]2Oc3ncc(-c4cc5ccccc5o4)cc3C(=O)N([C@H](C)CO)C[C@@H]2C)cc1`, the activity score (inhibition) was 76.5% (active). `Cc1ccc(S(=O)(=O)Nc2ccc3c(c2)C(=O)N([C@@H](C)CO)C[C@@H](C)[C@@H](CN(C)Cc2ccc(C(=O)Nc4ccccc4N)cc2)O3)cc1`: the activity score (inhibition) was 23.3%. Consider `C[C@@H]1CN([C@H](C)CO)C(=O)c2cc(NS(=O)(=O)c3cn(C)cn3)ccc2O[C@@H]1CN(C)Cc1ccc(C(=O)Nc2ccccc2N)cc1`, for which the activity score (inhibition) was 3.44%. In the case of `C[C@@H]1CN([C@@H](C)CO)C(=O)c2cccc(NC(=O)c3cnccn3)c2O[C@H]1CN(C)Cc1ccc(C(=O)O)cc1` it was 2.36%; in that of `C[C@@H]1CN([C@H](C)CO)C(=O)Cc2cc(NC(=O)Nc3cccc4ccccc34)ccc2O[C@@H]1CN(C)Cc1ccc(C(F)(F)F)cc1`, 67.4% (active); in that of `Cc1cccc(S(=O)(=O)N(C)C[C@@H]2OCc3cnnn3CCCC(=O)N([C@H](C)CO)C[C@@H]2C)c1`, 5.66%. The figure for `C[C@H]1CN([C@@H](C)CO)C(=O)c2cccc(NC(=O)c3ccc(-c4nccs4)cc3)c2O[C@H]1CN(C)Cc1ccc(C(=O)O)cc1` is -0.442%; for `C[C@H]1CN([C@@H](C)CO)C(=O)Cc2cc(NC(=O)C3CC3)ccc2O[C@@H]1CN(C)C(=O)NC1CCCCC1` it is -11%; for `C[C@@H]1CN([C@H](C)CO)C(=O)CCCn2cc(nn2)CO[C@H]1CN(C)S(C)(=O)=O` it is -20.6%. Take `C[C@@H]1CN([C@H](C)CO)C(=O)c2cccc(NC(=O)c3ccc(-c4nccs4)cc3)c2O[C@@H]1CN(C)C(=O)Nc1ccc(C(F)(F)F)cc1`: the activity score (inhibition) is 38.2%. Turning to `COc1ccc(NC(=O)N(C)C[C@@H]2Oc3ncc(-c4cccc(OC)c4)cc3C(=O)N([C@H](C)CO)C[C@@H]2C)cc1`, the activity score (inhibition) is 16.6%. For the compound `C[C@H]1CN([C@@H](C)CO)C(=O)Cc2cc(NC(=O)Cc3cn(C)c4ccccc34)ccc2O[C@H]1CN(C)Cc1ccccc1`, the activity score (inhibition) is 11.1%.

With `COc1ccc(CN(C)C[C@H]2Oc3c(NC(=O)Nc4ccccc4)cccc3C(=O)N([C@@H](C)CO)C[C@@H]2C)cc1`, the activity score (inhibition) is 6.85%.

As to `C[C@@H]1CN([C@H](C)CO)C(=O)c2cccc(NC(=O)C3CC3)c2O[C@@H]1CN(C)C(=O)Nc1ccccc1`, the activity score (inhibition) was -22.6%. With `C[C@@H]1CN([C@@H](C)CO)C(=O)c2cccc(NC(=O)Nc3cccc4ccccc34)c2O[C@H]1CN(C)S(=O)(=O)c1ccccc1`, the activity score (inhibition) is -9.51%. In the case of `C[C@@H]1CN([C@H](C)CO)C(=O)Cc2cc(NC(=O)Nc3ccccc3)ccc2O[C@@H]1CN(C)Cc1ccc(C(F)(F)F)cc1`, the activity score (inhibition) was 14.2%. With `C[C@@H]1CN([C@H](C)CO)C(=O)c2cccc(NC(=O)Nc3ccc(F)cc3)c2O[C@@H]1CN(C)C(=O)Nc1ccc(C(F)(F)F)cc1`, the activity score (inhibition) was -4.83%.

With `CC(C)NC(=O)N(C)C[C@@H]1OCCCC[C@@H](C)Oc2ccc(NC(=O)Nc3ccccc3)cc2C(=O)N([C@H](C)CO)C[C@@H]1C`, the activity score (inhibition) was -24.2%. For the compound `C[C@H](CO)N1C[C@H](C)[C@H](CN(C)S(C)(=O)=O)Oc2c(NC(=O)c3ccc(-c4nccs4)cc3)cccc2C1=O`, the activity score (inhibition) was 9.35%. For `Cc1noc(C)c1S(=O)(=O)N(C)C[C@H]1Oc2ccc(NC(=O)Nc3cccc4ccccc34)cc2CC(=O)N([C@@H](C)CO)C[C@H]1C`, the activity score (inhibition) was 23.8%.

With `C[C@@H]1CN([C@H](C)CO)C(=O)c2cccc(NC(=O)Nc3cccc4ccccc34)c2O[C@@H]1CN(C)C(=O)Nc1cccc2ccccc12`, the activity score (inhibition) was 4.54%. With `C[C@@H]1CN([C@H](C)CO)C(=O)c2cccc(NS(=O)(=O)c3ccc(F)cc3)c2O[C@@H]1CN(C)C(=O)Nc1ccc(C(F)(F)F)cc1`, the activity score (inhibition) was 65.8% (active). On to `COc1ccc(-c2cnc3c(c2)C(=O)N([C@H](C)CO)C[C@H](C)[C@H](CN(C)S(=O)(=O)c2ccccc2)O3)cc1`, for which the activity score (inhibition) is 26.3%. In the case of `C[C@H]1CN([C@@H](C)CO)C(=O)CCCn2nncc2CO[C@H]1CN(C)Cc1cccc(C(=O)O)c1` it was -16.6%. `C[C@H](CO)N1C[C@H](C)[C@H](CN(C)Cc2ccc3c(c2)OCO3)Oc2c(NS(=O)(=O)c3ccccc3)cccc2C1=O`: the activity score (inhibition) is 4.5%. In the case of `Cc1noc(C)c1NC(=O)Nc1ccc2c(c1)C(=O)N([C@H](C)CO)C[C@H](C)[C@H](CN(C)S(=O)(=O)c1cccs1)O2`, the activity score (inhibition) is 2.68%. Consider `C[C@H](CO)N1C[C@H](C)[C@H](CN(C)C(=O)Nc2cccc3ccccc23)Oc2ncc(C#Cc3ccccc3)cc2C1=O`, for which the activity score (inhibition) is 67.5% (active).

On to `C[C@H](CO)N1C[C@H](C)[C@@H](CN(C)S(=O)(=O)c2ccccc2)Oc2c(NC(=O)c3ccc(-c4nccs4)cc3)cccc2C1=O`, for which the activity score (inhibition) was 20.1%.
